# HT1080-NT tox – qHTS for induction of synthetic lethality in tumor cells producing 2HG: qHTS for the HT-1080-NT fibrosarcoma cell line. 1.6% of 360,000 active. Potency, µM (titrated, usually from 46.1 µM), without a hit: at the highest dose activity, negative = less viability, most hits filed as cytotoxic. HT-1080-NT fibrosarcoma viability, CellTiter-Glo ATP luminescence, 48 h;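 note: NT is the 2HG producing partner of a matched IDH1 knockdown line; potency is the fitted concentration of half-maximal effect; 0% = DMSO-treated cells and -100% = media-only wells without cells; nearly all actives have a fitted effect of over 55% in size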
#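 Viability of the 2HG-overproducing fibrosarcoma line after 48 hours of compound exposure at 37 degrees C was determined by luminescence with CellTiter-Glo, and concentration-effect curves were then fitted and categorized.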
# IL-1B inflam inh – qHTS for Inhibitors of Inflammasome Signaling: IL-1-beta AlphaLISA Primary Screen | THP-1 LPS/ATP IL-1B secretion, AlphaLISA, 16 h; active compounds read low | activity change, % at 57.5 µM | 4.7% of 360,000 active; in the data active = activity change below about -50%; inconclusive = mostly about -30% to -49%
#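 THP-1 cells pretreated 1 hr with compounds (up to 57.5 uM final), then stimulated with LPS (250 ng/mL final) plus ATP (1.25 mM final); secreted IL-1B measured by AlphaLISA after 16 hr, decreased signal indicating inhibition.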
# DT40 TDP1 no CPT – qHTS for Inhibitors of human tyrosyl-DNA phosphodiesterase 1 (TDP1): qHTS in cells in absence of CPT; DT40 Tdp1-/- hTDP1 cells, no CPT, ATP luminescence, 48 h; Potency, µM (titrated, usually from 46.2 µM), inactives show at the highest dose activity change, negative = growth inhibition, actives largely listed as inhibitors; 15% of 420,000 active; note: potency is the fitted concentration of half-maximal effect; nearly all actives have a fitted effect of over 55% in size
#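 Stably hTDP1-transfected Tdp1-null chicken DT40 cells were treated with library compounds minus camptothecin and grown for at least 48 hr at 37 °C, after which cellular ATP was quantified by luminescence.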
# DT40 TDP1 CPT – qHTS for Inhibitors of human tyrosyl-DNA phosphodiesterase 1 (TDP1): qHTS in cells in presence of CPT. chicken DT40 Tdp1-/-;hTDP1 cells + 20 nM CPT, ATP luminescence, 48 h. 12% of 420,000 active. AID 686979, 2013. Potency, µM (titrated, usually from 46.2 µM), for the others: at the highest dose activity change, negative = growth inhibition, most hits filed as inhibitors; note: potency is the fitted concentration of half-maximal effect; nearly all actives have a fitted effect of over 55% in size
#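 Chicken DT40 Tdp1-/- cells complemented with human TDP1, 400 cells/well, exposed to compounds plus 20 nM camptothecin for at least 48 h at 37 C; viability read as ATP content by CellTiter-Glo luminescence.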
# ELG1 DNA repair – qHTS screen for small molecules that inhibit ELG1-dependent DNA repair in human embryonic kidney (HEK293T) cells expressing luciferase-tagged ELG1; Potency, µM (doses to about 46.1 µM), inactives show top-dose activity change, negative = inhibition, most hits filed as inhibitors; 2.3% of 330,000 active; AID 504467, 2011; HEK293T ELG1-luciferase reporter, luminescence, 16 h; DNA damage induced by 5-fluorouridine; note: potency is the fitted concentration of half-maximal effect; nearly all actives have a fitted effect of over 55% in size
#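 Reporter activity after DNA damage by 5-fluorouridine is monitored. Compound-treated cells incubate 16 hr at 37 °C, then ONE-Glo is added for 30 min before luminescence reading.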
# HT1080 IDH1KD tx – qHTS for induction of synthetic lethality in tumor cells producing 2HG: qHTS for the HT-1080-IDH1KD cell line; Potency, µM (titrated, usually from 46.1 µM), for inactives: at the highest dose activity, negative = toxicity, hits mostly cytotoxic; HT-1080 IDH1 knockdown viability, ATP luminescence, 48 h; 2% of 360,000 active;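 note: potency is the fitted concentration of half-maximal effect; 0% = DMSO wells and -100% = cell-free medium wells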
#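 Knockdown cells (IDH1KD HT-1080) received compounds 2 h after plating at 750 cells/well and were kept 48 h at 37 °C in 5% FBS RPMI. A CellTiter-Glo luminescence read gave % activity for curve fitting.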
# * hit, by the source's call; ? = inconclusive; . = no result shown; [ ] = remark or other dose. Only some compounds are listed: those with a hit (about 19% of all), similar ones and a draw of the others. Unless noted, calls come from the whole dose curve; as a rule, active = well fitted curve in the direction sought with a large enough effect; inconclusive = small, poorly fitted or top-dose-only effect, or another doubt; inactive = no such curve, though single readings can be large; an effect the other way counts as inactive or inconclusive. Unless noted, % is set by controls: 0 for no effect and ±100 for the full control effect.
SMILES,HT1080-NT tox,IL-1B inflam inh,DT40 TDP1 no CPT,DT40 TDP1 CPT,ELG1 DNA repair,HT1080 IDH1KD tx
COc1cccc(C2CC(OCCF)=CC(=O)O2)c1 (stereo unspecified),-14%,13,-10%,?,.,-22%
O=[N+]([O-])c1cc(-c2csc(NCCc3nc4cc(Cl)c(N5CCCCC5)cc4n3CCCO)n2)ccc1Cl,-21%,6,16µM*,?,.,-21%
S=c1[nH]nc(-c2ccco2)n1Cc1ccccc1,8%,37,-3%,-8%,?,9%
CC(=O)Nc1ccc(CN(C)c2c(C)nc3ccc(C(=O)Nc4ccc(Cl)c(Cl)c4)cn23)cc1,?,-53*,?,?,.,?
Cc1ccc(CNC(=O)C(Cc2ccccc2)NS(=O)(=O)c2ccc(Br)s2)cc1 (stereo unspecified),?,-75*,?,-3%,?,-27%
Cc1ccccc1OCc1ccc(-c2nc(C#N)c(N3CCN(c4ccccc4)CC3)o2)o1,.,.,-17%,-14%,.,.
CC(=O)NC(c1ccc(C(C)C)cc1)c1ccc2cccnc2c1O (stereo unspecified),?,168,1.3µM*,2.6µM*,?,?
O=C(NC1CCCC1)c1ccc2c(=O)n(Cc3ccccc3)c(SCc3cccc([N+](=O)[O-])c3)nc2c1,.,.,-20%,-24%,.,.
COc1ccccc1NC(=O)C1=C(C)NC2=C(C(=O)CC(c3ccc(OC)c(OC)c3)C2)C1c1coc2ccccc2c1=O (stereo unspecified),-1%,-24,?,?,10µM*,-12%
CC(C)(C)c1csc(NNC(=O)c2ccc(Br)cc2)n1,?,93,?,?,-16%,9.2µM*
COCCNC(=O)C1(C)CCCN(Cc2ccc(Cl)nc2)C1 (stereo unspecified),?,21,5%,-4%,.,12%
COc1ccc(CCC(=O)OCC(=O)Nc2ccc(OC)c(OC)c2)cc1OC,18%,30,-18%,5%,13%,13%
COc1cccc(-n2nnc3c(=O)n(Cc4c(F)cccc4Cl)cnc32)c1,11%,-8,-16%,-8%,?,11%
CNC(=O)CC1C(=O)N(c2ccc(Cl)cc2)C(=S)N1CCc1ccc(OC)c(OC)c1 (stereo unspecified),-29%,-50*,9.2µM*,?,?,-21%
COc1ccc(C(c2sc3nc(C)nn3c2O)N2CCN(Cc3ccccc3)CC2)cc1OC (stereo unspecified),2%,-20,-25%,-6%,-5%,-4%
CCN(CC)CCOC(=O)c1ccc(NC(=O)c2ccc(Cl)c(S(=O)(=O)N3CCCCCC3)c2)cc1,?,-69*,?,21µM*,?,?
O=C(/C=C/NNC(=O)c1ccccc1)c1ccc(Br)cc1,?,81,4.6µM*,3.3µM*,12%,?
COc1cc(OC)c(OC)cc1/C=N/NC(=S)NCCN1CCOCC1,-3%,1,16µM*,18µM*,-1%,11%
O=C1CS(=O)(=O)C2(C(=O)N(Cc3ccccc3Cl)c3ccccc32)N1c1ccc(F)cc1 (stereo unspecified),.,.,16µM*,15µM*,.,.
Cc1ccc(NC(=O)C2CCN(S(=O)(=O)c3cccc4nonc34)CC2)c(Cl)c1,.,.,5%,-15%,.,.
CCOc1ccc(CN2CCc3nc(Nc4ccc(OC)cc4OC)ncc3C2)cc1,.,.,?,21µM*,.,.
O=C(Nc1ccccc1)c1ccc(-c2ccccc2C(F)(F)F)o1,-3%,-1,21µM*,?,?,0%
CCCCCCCCCCCCCCCC[N+](C)(C)Cc1ccccc1,.,.,0.94µM*,1.2µM*,.,.
COc1ccccc1C/C(N)=N/OC(=O)/C=C/c1ccccc1,?,-56*,-4%,?,13%,?
Cn1c(CNc2nc3ccccc3n2CCN2CCCCC2)nc2ccccc21,-1%,-8,?,-24%,-19%,-8%
SMILES,HT1080-NT tox,IL-1B inflam inh,DT40 TDP1 no CPT,DT40 TDP1 CPT,ELG1 DNA repair,HT1080 IDH1KD tx
CN(C)S(=O)(=O)c1cc(NC(=O)COC(=O)c2nc(Cl)ccc2Cl)ccc1Cl,-2%,31,-1%,-22%,-2%,7%
COc1cccc(S(=O)(=O)N(C)C[C@@H]2OCc3cnnn3CCCC(=O)N([C@@H](C)CO)C[C@H]2C)c1,22%,18,-5%,-10%,.,13%
Cc1nn(-c2ccccc2)c(N)c1C1(O)C(=O)Nc2ccccc21 (stereo unspecified),11%,31,2%,-4%,6%,14%
CC(=O)N1c2c(cc(Br)cc2S(=O)(=O)N2CCN(c3cc(C)ccc3C)CC2)CC1C (stereo unspecified),.,.,15µM*,16µM*,.,.
O=C(c1ccccc1[N+](=O)[O-])N1CCC(Cc2ccccc2)CC1,-2%,-30,?,?,-20%,-29%
N=C1S/C(=C\c2cccc3ccccc23)C(=O)N1c1ccc(F)cc1,?,-25,3.7µM*,5.2µM*,-22%,-28%
O=C(CN1CCN(c2ccccn2)CC1)Nc1cccc(S(=O)(=O)N2CCCC2)c1,-3%,2,16µM*,?,-14%,-7%
CC1(C)Cc2c(sc3nc(C4CC4)n(N)c(=O)c23)CO1,5%,-8,?,-20%,-13%,-5%
CN1CC(c2ccc(Cl)c(Cl)c2)[C@@]2(COc3ccccc3C2=O)[C@@]12C(=O)Nc1ccccc12 (stereo partly specified),-10%,-12,?,18µM*,-7%,7%
COc1ccccc1NC(=O)c1sc2nc(C)c(C(=O)Nc3ccc(C)cc3C)c(-c3cccs3)c2c1N,.,.,-7%,-2%,.,.
COc1cc(C2C3CN(C)CC=C3C(C#N)=C(N)C2(C#N)C#N)ccc1OC(C)C (stereo unspecified),-4%,-11,-27%,-29%,11%,-10%
CSc1nc2c(c(=O)n1Cc1ccccc1)SC(C)C2 (stereo unspecified),-2%,-21,-27%,?,2%,-17%
O=C(CNC(=O)c1nc[nH]c1C(=O)NCc1ccccc1)OCc1ccccc1,-3%,14,?,?,-20%,-11%
Cc1ccc(S(=O)(=O)N(CC(O)CN2C(=O)NC(C)(C)C2=O)c2cccc(C)c2)cc1 (stereo unspecified),?,-11,0%,-15%,-1%,4%
CCOC(=O)C1CCN(C(=O)CCCNC(=O)Cn2cnc3sc(C)c(C)c3c2=O)CC1,8%,-68*,0%,4%,-8%,3%
Cc1ccc(-c2cc3onc(-c4ccccc4)c3c(=O)n2C)cc1,16%,27,?,?,?,12%

# High-throughput results as filed in PubChem BioAssay.
